From PubChem BioAssay
BAZ2B inh: qHTS Assay for Inhibitors of BAZ2B; Bromodomain adjacent to zinc finger domain protein 2B (Homo sapiens), Q9UIF8; AlphaScreen BAZ2B-H3K14Ac peptide displacement; Potency, µM (top dose mostly 114 µM), inactives show at the highest dose activity change, negative = inhibition, usual class: inhibitors; hit rate 4.4% among 360,000; AID 504333, 2011; note: potency is the fitted concentration of half-maximal effect; % is set by controls: 0 for no effect and ±100 for the full control effect; nearly all actives have a fitted effect of over 60% in size
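BAZ2B 50 nM plus b-H3(5-23)K14Ac 50 nM, PBS pH 7.4/0.01% Tween-20, 30 min RT; compound added (max 110 uM), 30 min RT; streptavidin donor/Ni-chelate acceptor beads 10 ug/mL final, 20 min dark; AlphaScreen read.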
G9a block: qHTS Assay for Inhibitors of Histone Lysine Methyltransferase G9a; Histone-lysine N-methyltransferase EHMT2 (Homo sapiens), Q96KQ7; G9a H3K9 monomethylation, AlphaScreen, 2 h; Potency, µM (series often up to 102 µM), without a hit: at the highest dose activity, negative = inhibition, usual class: inhibitors; hit rate 8.8% among 350,000; note: potency is the fitted concentration of half-maximal effect; % is set by controls: 0 for no effect and ±100 for the full control effect; nearly all actives have a fitted effect of over 75% in size
Target sequence (Q96KQ7 913-1193 limits assumed): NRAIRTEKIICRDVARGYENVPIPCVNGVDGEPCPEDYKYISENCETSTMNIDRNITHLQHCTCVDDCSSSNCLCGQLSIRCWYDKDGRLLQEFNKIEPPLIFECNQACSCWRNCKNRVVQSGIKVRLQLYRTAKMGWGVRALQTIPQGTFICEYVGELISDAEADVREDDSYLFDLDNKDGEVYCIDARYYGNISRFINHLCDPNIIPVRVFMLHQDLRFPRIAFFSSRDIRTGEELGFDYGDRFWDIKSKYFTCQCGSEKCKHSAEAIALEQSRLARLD
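Quantitative HTS format: methyltransferase activity on a biotin-tagged H3K9 peptide is measured by AlphaScreen, using a rabbit anti-monomethyl-H3K9 antibody with streptavidin donor and anti-IgG acceptor beads. Final levels are 20 nM enzyme, 500 nM peptide, 20 uM SAM; 2 h RT.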
PLK1 PBD inh: qHTS for Inhibitors of PLK1-PDB (polo-like kinase 1 - polo-box domain): Primary Screen; Potency, µM, inactives show max response, negative = inhibition, actives largely listed as inhibitors; AID 720504, 2013; hit rate 2.8% among 360,000; Serine/threonine-protein kinase PLK1 (Homo sapiens), P53350; Plk1 PBD binding of FITC phosphopeptide, fluorescence polarization; note: potency is the fitted concentration of half-maximal effect; series mostly up to about 57 µM; % is set by controls: 0 for no effect and ±100 for the full control effect; nearly all actives have a fitted effect of over 65% in size
HP1b chromo inh: HTS for Inhibitors of HP1-beta Chromodomain Interactions with Methylated Histone Tails; Chromobox protein homolog 1 (Homo sapiens), P83916; AlphaScreen HP1-beta / biotin-H3K9me3 peptide binding; Potency, µM (top dose mostly 114 µM), without a hit: top-dose activity change, negative = inhibition, hits mostly inhibitors; hit rate 0.56% among 390,000; note: potency is the fitted concentration of half-maximal effect; nearly all actives have a fitted effect of over 70% in size
Target sequence (P83916 whole entry, looked up): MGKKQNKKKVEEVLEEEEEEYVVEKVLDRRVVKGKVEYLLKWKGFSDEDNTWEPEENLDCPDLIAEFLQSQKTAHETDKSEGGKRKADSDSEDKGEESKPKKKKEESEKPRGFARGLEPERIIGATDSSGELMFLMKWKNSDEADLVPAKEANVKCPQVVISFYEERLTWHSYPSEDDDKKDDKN
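AlphaScreen: HP1-beta (50 nM) preformed 30 min with biotin-H3(1-18)K9me3 peptide (50 nM) in PBS pH 7.4, 0.01% Tween-20. Compound added for 30 min at RT, then streptavidin donor/nickel chelate acceptor beads (10 ug/mL) for 30 min.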
JMJD2A Tudor: qHTS Assay for Inhibitors of JMJD2A-Tudor Domain. AlphaScreen JMJD2A-Tudor / H3K4me3 peptide binding. hit rate 4.4% among 390,000. Potency, µM (doses to about 114 µM), for the others: top-dose activity change, negative = inhibition, hits mostly inhibitors. Lysine-specific demethylase 4A (Homo sapiens), O75164. AID 504339, 2011; note: potency is the fitted concentration of half-maximal effect; % is set by controls: 0 for no effect and ±100 for the full control effect; nearly all actives have a fitted effect of over 50% in size
PI5P4K alpha inh: qHTS for Inhibitors of phosphatidylinositol 5-phosphate 4-kinase (PI5P4K); PI5P4Kalpha enzyme, ADP-Glo luminescence, 60 min; stronger effect = lower value; max response, %; hit rate 1.2% among 330,000; active = max response of -50% or lower; inconclusive = between -30% and -50%; inactive = -30% or higher; note: value at the top dose of about 77 µM; % is set by controls: 0 for no effect and ±100 for the full control effect
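Enzyme plus substrate dispensed, test compounds pinned in, then ATP (5 microM final) added. After 60 min at RT, ADP-Glo reagent 1 for 45 min and reagent 2 for 30 min preceded luminescence imaging.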
An asterisk follows results filed as active; ? = inconclusive; nt = no result shown; [ ] = remark or other dose. An excerpt weighted towards active compounds, which were near 12% of everything screened. Unless noted, calls come from the whole dose curve; as a rule, active = well fitted curve in the direction sought with a large enough effect; inconclusive = small, poorly fitted or top-dose-only effect, or another doubt; inactive = no such curve, though single readings can be large; an effect the other way counts as inactive or inconclusive.

SMILES	BAZ2B inh	G9a block	PLK1 PBD inh	HP1b chromo inh	JMJD2A Tudor	PI5P4K alpha inh
CCC(=O)Nc1c(C)c(CC)nc2ccccc12	-5%	-5%[12.7 µM]	-7%	36%	-10%	nt
CCOC(=O)c1cc(CC)sc1NC(=O)c1cc(OCC)c(OCC)c(OCC)c1	8%	7%	27µM*	41%	66%	nt
COC(=O)c1cc2sc(C)cc2n1CC(=O)Nc1ccc(C)cc1Cl	1%	10%[59 µM]	nt	19%	-19%	nt
Cc1ccc(C(=O)CCC(=O)N2CCN(C/C=C/c3ccccc3)CC2)cc1	nt	nt	-10%	nt	nt	-1
Cc1cccc(NC(=O)N2CCC(N3CCN(Cc4ccccc4)C(=O)C3=O)CC2)c1C	3%	7%[59 µM]	nt	4%	-19%	nt
CCOC(=O)c1c(NC(=O)Cc2ccccc2)sc2c1CCN(C)C2	-33%	?	1%	50%	-24%	8
CC(C)c1ccc2occ(CC(=O)N(Cc3ccc(F)cc3)C3CCS(=O)(=O)C3)c2c1 (stereo unspecified)	-9%	-2%[59 µM]	nt	20%	-24%	nt
Cc1ccc(S(=O)(=O)c2c(C)cc(C)nc2Cl)c(C)c1	4%	-14%[59 µM]	-2%	46%	12%	3
Cn1c(Cc2ccc3c(c2)OCO3)nnc1SCC(=O)N1CCc2ccccc2C1	10%	45µM*	-10%	6%	-22%	nt
CCOC(=O)c1c(C)[nH]c(C2=NNC(=Nc3ccc(OCC)cc3)SC2)c1C	50µM*	?	-11%	?	56µM*	-15
c1ccc(C(c2nnnn2Cc2cccs2)N2CCN(C3CCCC3)CC2)cc1 (stereo unspecified)	-3%	45µM*	1%	16%	-24%	5
Cc1ccc(S(=O)(=O)N2[C@@H](c3ccccc3F)C(C(=O)O)=CC[C@H]2c2ccc(Cl)c(Cl)c2)cc1	71µM*	-28%[2.33 µM]	?	27%	-19%	-2
COCCCNCCCOc1ccc(Cl)cc1C(C)(C)C	1%	?	-13%	-27%	28µM*	-1
CC1CC=CC2C1C(=O)N(Cc1ccccc1)C2c1ccc2ccccc2c1Br (stereo unspecified)	nt	nt	nt	21%	-6%	nt
Cc1ccc(N2CC(C(=O)Nc3nnc(SCC(N)=O)s3)CC2=O)cc1 (stereo unspecified)	-8%	40µM*	-11%	38%	-15%	-11
Cc1c(-c2nnc(SCC(=O)Nc3ccccc3F)o2)nnn1-c1ccc(F)cc1	-19%	-4%[59 µM]	nt	8%[57 µM]	-20%	nt
CC(=O)NC1=NN(c2ccccc2)C(=O)C1	?	16%[0.0925 µM]	-6%	54%	-1%	1
Cc1ccc(Nc2ncccc2C(N)=O)cc1[N+](=O)[O-]	-30%	35µM*	?	-12%	-15%	-2
COc1ccc(C)cc1S(=O)(=O)N1CC(C)OC(C)C1 (stereo unspecified)	-1%	nt	-3%	23%	-1%	1
